From PubChem BioAssay (NCI)
“And” between values parts separate entries of the source, which are not always exact repeats. Equal entries are not always repeated. The panel holds about 83,000 compounds, 20% with a hit somewhere; the sample as a whole holds those more often.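 For each line, cells grew in 96-well plates with the test compound present at a single concentration for 48 hours.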 The source made the active and inactive calls. How the source made its calls: active means growth percent below 10; inactive means the rest.

Tested on: MDA-MB-468 breast
Assay: NCI-60 one-dose screen, 48 h (100 = growth as untreated, 0 = no growth, -100 = all killed)
Details: 10 µM unless noted

SMILES	growth
CO[C@H](C(=O)[C@@H](O)[C@@H](C)O)[C@@H]1Cc2cc3cc(O[C@H]4C[C@@H](O[C@H]5C[C@@H](O)[C@H](O)C(C)O5)[C@H](O)C(C)(O)O4)cc(O)c3c(O)c2C(=O)[C@H]1O[C@H]1C[C@@H](O[C@H]2C[C@@H](O[C@H]3C[C@@H](OC)[C@H](O)C(C)O3)[C@@H](O)C(C)O2)[C@H](O)C(C)O1 (stereo not given in full)	14% (inactive)
Fc1ccc(-c2nnc(/C=C/c3cn(-c4ccccc4)nc3-c3ccccc3)o2)cc1	103% (inactive)
COC(=O)C1OC1c1cc([N+](=O)[O-])ccc1OC (stereo not given)	76.2% (inactive)
CCc1nn2c(C)cc(C)nc2c1Cc1ccc(/C=C/CN2CCN(CCOCCOCCN3CCN(C/C=C/c4ccc(Cc5c(CC)nn6c(C)cc(C)nc56)cc4)CC3)CC2)cc1	-6.16% (active)
O=C1NC(=C(Cl)Cl)/C(=N/S(=O)(=O)N2CCCCC2CC2(C(F)(F)F)N=N2)N1 (stereo not given)	-44.8% (active)
O=C(O)/C=C(\c1nc2ccc([N+](=O)[O-])cc2[nH]1)c1cc(Cl)ccc1O	-2.53% (active)
[O-][N+](=Nc1cccc(Cl)c1)c1cccc(Cl)c1	-25% (active)
CCOC(=O)c1sc2ncnc(Nc3ccc4c(cnn4C(=O)Nc4ccccc4)c3)c2c1C	78.1% (inactive)
COC1=C(OC)C(=O)C(OC)=C(OC)C1=O	33.4% (inactive)
CCOC(=O)c1c(C)oc2ncnc(Nc3ccc(NC(=O)Nc4ccc(CC)cc4)cc3)c12	128% (inactive)
CN1CC(c2ccccc2)C(C(=O)c2ccc(Br)cc2)C12C(=O)Nc1ccccc12 (stereo not given)	106% (inactive)
O=C(CCN1CCOCC1)Nc1cccc(-n2cc(-c3ccncc3)c(-c3ccc(Cl)c(O)c3)n2)c1	25.2% (inactive)
CCCCC/C(C)=N\NC(N)=S	-6.78% (active)
O=C(/C=C/c1ccccc1Cl)Nc1ncc(Cc2cc(Cl)ccc2Cl)s1	22.8% (inactive)
O=C(NC1CCCC1)c1ccc(N2CCC(NCc3cccc(C(F)(F)F)c3)CC2)cc1	77.7% (inactive)
COc1ccc(-c2nc3c(c(=O)n2C(C)=O)C(c2ccc(Cl)cc2)c2sc4c(Cl)cccc4c2O3)cc1 (stereo not given)	5.77% (active)
Cc1c2cnccc2c(C)c2c1c1cc(C3OCCCO3)ccc1n2C	-34% (active)
COc1ccc(C(O)c2cc3c(N)c(C(=O)Nc4cccc(Cl)c4C)sc3nc2C)cc1 (stereo not given)	8.74% (active)
COc1cc2c(c(OC)c1OC)C(=O)/C(=C/c1cc(C)c(O)c(C)c1)S2	5.19% (active)
COc1ccc(/C=C/c2nc3ccccc3c(=O)n2-c2ccc(C#Cc3ccc(C(C)(C)C)cc3)cc2C)c(OC)c1	97.9% (inactive)

SMILES	growth
COc1cccc(-c2nc(SCC(=O)Nc3ccc(C(=O)/C=C/c4ccc(OC)c(OC)c4)cc3)[nH]c(=O)c2C#N)c1	65.7% (inactive)
Cc1cc(C)c(N)c(Br)c1	104% (inactive) and 107% (inactive)
CCn1cc(/C=C2\Oc3cc(OCC#N)ccc3C2=O)c2cc(OC)ccc21	20% (inactive)
Clc1ccc(-c2nc(Br)cn3ccnc23)cc1	78.9% (inactive)
N/N=C(/Cc1ccccc1)NNC(N)=S	115% (inactive)
O=C1OC(c2ccc(-c3ccccc3)cc2)=C/C1=C/c1c2ccccc2cc2ccccc12	90.2% (inactive)
COc1cc2nc(-c3cnc(N(C)C)nc3)nc(NC3CCN(Cc4ccccc4)CC3)c2cc1OC	-72.1% (active)
CCOC(=O)CC1CSC(N/N=C/c2ccc(-n3cccn3)cc2)=N1 (stereo not given)	95.3% (inactive)
c1ccc(C2Cc3ccccc3C2=NC2CCCCC2)cc1 (stereo not given)	111% (inactive)
c1ccc(-c2n(Cc3ccc4ccccc4c3)c3c4ccccc4c4ccccc4c3[n+]2Cc2ccc3ccccc3c2)cc1	-75.5% (active)
Clc1ccc(-c2c3ccc(=[N+]4CCCCC4)cc-3oc3cc(N4CCCCC4)ccc23)cc1	-87.4% (active)
CCCCOC(OCCCC)c1ccccc1	104% (inactive)
Cc1ccc(S(=O)(=O)CCCl)cc1	118% (inactive)
CN1C/C=C\CCOc2cccc(c2)-c2ccnc(n2)Nc2cccc(c2)C1	-58.2% (active)
CCCCCCCCCCCC(=O)[O][Sn]([CH2]CCC)([CH2]CCC)[CH2]CCC	-79.4% (active)
CCOC(=O)c1sc(/N=C2\NC(=O)/C(=C/c3ccc(N4CCN(C)CC4)cc3)S2)nc1C	111% (inactive)
CCOC(=O)c1c(NC(=O)c2ccccc2)sc2c3c(ccc12)OCN(C)C3	-73.7% (active)
C[N+](C)(C/C=C/c1ccccc1)Cc1ccccc1	78.8% (inactive)
N#C/C(=C\c1ccccc1Cl)c1cc2ccccc2[nH]1	58.1% (inactive)
Nc1cc(-c2cccc(OC(F)(F)F)c2)nc2ccc(N3CCCC3)cc12	-10.7% (active) and -15.9% (active) and -23.5% (active)
